Only a selection was taken, and hits are over-represented in it overall.
GluA2 TARP mod: modulates AMPAR-stargazin complexes; HEK293 GluA2+stargazin, membrane potential dye (FDSS), glutamate EC50; hits were called plate by plate, in both directions; calls only at 30 µM; 40,000 compounds, 3.5% hits; O88602+P19491;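 active means any of four per-well response measures lying three or more SD from its plate-wide compound average, in either direction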
GIRK2 act: Activates human GIRK2-containing potassium channels; activation (% efficacy), % for hits at 37.5 µM; AID 1259324; 34,000 tested, under 10 active; HEK293 GIRK2/NPY4 cells, thallium flux fluorescence;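 active means primary screen hit, no activity in plain HEK293 cells, and in GIRK2-only cells above 5% efficacy rising with concentration; inactive means the rest, including fluorescent compounds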;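 further: efficacy is normalized control-subtracted fluorescence 15 s after thallium addition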
Target sequence (P48051 whole entry, looked up): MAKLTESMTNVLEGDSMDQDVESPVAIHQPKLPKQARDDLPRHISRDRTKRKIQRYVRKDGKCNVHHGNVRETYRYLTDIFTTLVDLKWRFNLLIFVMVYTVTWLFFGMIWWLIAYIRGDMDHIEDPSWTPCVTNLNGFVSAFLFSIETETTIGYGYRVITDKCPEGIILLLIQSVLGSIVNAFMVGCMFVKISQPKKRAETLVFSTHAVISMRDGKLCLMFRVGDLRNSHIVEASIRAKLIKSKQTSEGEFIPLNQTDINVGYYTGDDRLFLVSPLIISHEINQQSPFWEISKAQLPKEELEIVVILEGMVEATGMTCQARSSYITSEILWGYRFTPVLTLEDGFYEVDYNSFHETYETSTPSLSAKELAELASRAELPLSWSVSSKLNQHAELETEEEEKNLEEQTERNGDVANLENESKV
* = called active by the depositor; i = inactive; . = not tested or not shown; + = active, no number.

SMILES	GluA2 TARP mod	GIRK2 act
N#Cc1ccc(C(=O)N(Cc2ccncc2)c2nc3c(F)cccc3s2)cc1	+	i
CCn1c(=O)c(C(=O)Nc2ccc(C)cc2)cc2cccnc21	i	.
O=S(=O)(C1CC1)N1CCN(c2ccc(-c3ccccn3)nn2)CC1	i	i
COc1ccc2nc(N(CCN3CCOCC3)C(=O)CCc3ccccc3)sc2c1	i	.
O=C(NCc1ccsc1)C1CCCCC1	+	i
COc1cccc(NC(=O)N2CCC(c3nn(C)c(=O)n3-c3ccccc3)CC2)c1OC	i	i
COc1ccccc1C(=O)N(CCc1cccs1)c1nc2ccc(S(C)(=O)=O)cc2s1	+	i
CC(O)(CNC(=O)c1cc(Cl)ccc1Cl)c1ccc2c(c1)OCO2 (stereo not given)	i	i
CCc1ccc2nc(N3CCN(C(=O)c4ccnn4C)CC3)sc2c1	.	i
Cc1nn2c(N3CCOCC3)c3c(nc2c1-c1ccccc1)CCC3	i	i
Cc1cccc(N2CCN(C(=O)c3snc(-c4cccc(F)c4)c3N)CC2)c1	.	i
COc1cc(S(=O)(=O)N2CCN=C2c2ccccc2)ccc1F	i	.
CCOc1ccccc1NC(=O)C(=O)NCC1CCN(C(C)C)CC1	i	i
O=C1CC(c2cccc(F)c2)Sc2nc(-c3ccc(F)cc3)nn21 (stereo not given)	i	.
CCOc1ccccc1N1C(=O)/C(=C/c2cccnc2)SC1=S	i	.
Cc1cc(NC(=O)c2ccc(N3CCCCC3)nn2)on1	+	i
Cc1ccc(-n2ccnc2N2CCN(C(=O)CCc3ccccc3)CC2)cc1	i	i
O=C(Nc1ccccc1)N1CCC2(CC1)NC(=O)N(CCc1ccccc1)C2=O	i	i
O=S(=O)(Cc1cccc(F)c1)NCC1CCN(S(=O)(=O)C2CC2)CC1	i	i
Cc1cc(-c2nnc(NC(=O)c3ccc(S(=O)(=O)N(C)C)cc3)o2)nn1C	+	i
CCc1nc2ccccc2n1Cc1ccccc1OC	i	i
COc1ccccc1NC(=O)Nc1ccc2c(c1)N(C(=O)C(C)C)CCC2	.	i
Cc1ccc([N+](=O)[O-])cc1S(=O)(=O)NC1CC(C)(C)NC(C)(C)C1	+	.
COc1ccc(S(=O)(=O)N2CCN(Cc3nnnn3-c3ccccc3)CC2)cc1OC	i	i
O=S(=O)(NCC1COC2(CCCCC2)O1)c1cccc2ccccc12 (stereo not given)	+	.
SMILES	GluA2 TARP mod	GIRK2 act
O=C(Cc1ccc(NS(=O)(=O)c2ccc(F)cc2)cc1)NCc1cccs1	i	i
Cc1oc2cc(OCC(=O)OCc3ccccc3)ccc2c(=O)c1-c1ccccc1	+	.
COC(=O)c1sc2ccccc2c1S(=O)(=O)N(C)CC(=O)NCc1ccc(Cl)cc1	i	i
CS(=O)(=O)Nc1cccc(NC(=O)COc2ccc3c(c2)C(=O)CC3)c1	i	i
Cc1ccc2nc(NC(=O)Cc3csc(Nc4ccccc4)n3)sc2c1	i	i
CN1CCN(c2nc(N3CCOCC3)c3ccccc3n2)CC1	+	.
OC(COc1ccc(-c2ccccc2)cc1)CN1CCN(c2ccccn2)CC1 (stereo not given)	i	.
Cc1cc(C(=O)NCC(c2ccccc2Cl)N(C)C)c(C)o1 (stereo not given)	i	i
O=C(c1ccccc1Oc1ccccc1)N1CCC(c2cccs2)CC1	i	i
CC(Oc1ccccc1)C(=O)Nc1cccc(-c2cnc3n2CCC3)c1 (stereo not given)	i	i
O=c1ccc(-c2cccs2)nn1CCCNS(=O)(=O)c1cccc(C(F)(F)F)c1	+	i
Cn1c(=O)c2c(SCC(=O)NC(C)(C)C)ccnc2n(C)c1=O	i	i
CC1(C)CC2CC(C)(CN2Cc2c(O)ccc3ccccc23)C1 (stereo not given)	+	.
COc1ccc([N+](=O)[O-])cc1NC(=O)c1ccc(S(=O)(=O)N(C)C2CCCC2)cc1	i	.
O=C(CSCc1ccccc1)Nc1cc(-c2cccs2)nn1CCO	i	i
COc1ccc(C)c2sc(N(CCN3CCOCC3)C(=O)c3ccc(Cl)s3)nc12	+	.
c1ccc2c(N3CCOCC3)nnc(N3CCOCC3)c2c1	i	i
Cc1cc(NC(=O)/C=C/c2ccccc2)on1	.	i
COc1ccccc1NC(=O)c1nn(-c2ccc(F)cc2)cc1OC	i	i
Cc1c(C(=O)NCCCOC(C)C)c(C(F)(F)F)nn1C1CCN(C)CC1	i	i
CCOC(=O)Cn1c(=O)c2c(nc3n(-c4cccc(OC)c4)c(C)c(C)n23)n(C)c1=O	i	.
O=C(Nc1cccc([N+](=O)[O-])c1)c1ccc(=O)n(Cc2cccc(C(F)(F)F)c2)c1	i	i
COc1ccc(S(=O)(=O)/N=C2/C=C(Nc3cccc(C)c3)C(=O)c3ccccc32)cc1	+	.
Cn1c(=O)c2cc(C(=O)NCCCN3CCOCC3)sc2n(C)c1=O	+	i
COc1cc(NC(=O)NCc2cccs2)c2ncccc2c1	i	.
SMILES	GluA2 TARP mod	GIRK2 act
Cc1ccc(S(=O)(=O)Nc2nc(CCC(=O)Nc3cccc(F)c3)cs2)cc1	i	i
CC(C)(C)c1cc(NC(=O)Cc2ccccc2Cl)n(CCO)n1	i	i
O=C(O)CCN1CCN(Cc2ccc(Cl)cc2)CC1	+	i
Cc1ccc2nc(N(CCN3CCOCC3)C(=O)c3ccc4c(c3)OCCO4)sc2c1	i	.
O=C(Nc1ccc(O)cc1)C(=O)Nc1ccc(F)c([N+](=O)[O-])c1	+	i
COCCCNC(=O)c1nn(-c2ccc(F)cc2)cc1OCc1ccccc1	i	i
CS(=O)(=O)N1CCC(Cn2c(C(F)(F)F)nc3ccccc32)CC1	i	i
N#Cc1ccccc1Cn1cc(-c2nc(-c3cnccn3)no2)ccc1=O	+	i
COc1cccc(C(CNC(=O)COc2ccccc2)N2CCOCC2)c1 (stereo not given)	+	i
CN(C)C(CNS(=O)(=O)c1ccccc1Cl)c1ccco1 (stereo not given)	i	i
Cc1cccc(NC(=O)Cn2nnc(-c3ccccc3)n2)c1	i	i
COc1ccc(-n2nc3c(c2NC(=O)C(=O)NCc2ccco2)CS(=O)(=O)C3)cc1	+	i
CCN1CCc2c(sc(NC(=O)Cc3ccccc3)c2-c2nc3ccccc3s2)C1	i	.
O=C(N1CCC(c2nnc(-c3ccc(F)cc3)o2)CC1)C1(c2cccs2)CCCC1	+	i
Cn1c(=O)[nH]c(=O)c2c1nc(N1CCOCC1)n2CCCn1c(N2CCOCC2)nc2c1c(=O)[nH]c(=O)n2C	i	.
Cc1cc(C(=O)NCC2CCN(S(=O)(=O)C3CC3)CC2)no1	i	i
Fc1cccc(Cl)c1Cn1c(CN2CCCC2)nc2ccccc21	+	i
COc1cccc(C(CNC(=O)C2CCCCC2)N2CCOCC2)c1 (stereo not given)	+	.
O=C(c1ccc(Br)s1)N(CCN1CCOCC1)c1nc2ccccc2s1	i	i
Cc1cc(Cl)cc2sc(NC(=O)CS(=O)(=O)Cc3ccccc3)nc12	i	i

Compound activity (PubChem)
